# Test results published in the supplement of paper PMC8728848.
# Only a selection was taken, and the strongest signals are over-represented in it overall.
# What was measured:
# Assay in all cases: glycan array binding signal (z-score within array); higher = stronger binding
# Settings in all cases: glycan notation: IUPAC condensed, linker removed
# Fuc(a1-2)Gal = target: Fuc(a1-2)Gal
# Outline: (§1)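 Glycan array binding is given as a within-array Z-score, which can be read as non-binding when negative. The arrays, 3228 of them, came from the Consortium for Functional Glycomics database and were retained only where the protein sequence was available. Z-scores were averaged across arrays of the same protein sequence at different concentrations or buffers and across linkers.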
# Fuc(a1-2)Gal(b1-3)GlcNAc = target: Fuc(a1-2)Gal(b1-3)GlcNAc
# Outline: as §1
# Fuc(a1-2)Gal(b1-4)Glc6S = target: Fuc(a1-2)Gal(b1-4)Glc6S
# Outline: as §1
# [1] = target: Fuc(a1-2)Gal(b1-4)[Fuc(a1-3)]GlcNAc(b1-2)Man(a1-3)[Fuc(a1-2)Gal(b1-4)[Fuc(a1-3)]GlcNAc(b1-2)Man(a1-6)]Man(b1-4)GlcNAc(b1-4)[Fuc(a1-6)]GlcNAc
# Outline: as §1
# [2] = target: Fuc(a1-2)Gal6S(b1-3)GlcNAc
# Outline: as §1
# [3] = target: Fuc(a1-2)[GalNAc(a1-3)]Gal(b1-4)GlcNAc
# Outline: as §1
# [4] = target: Fuc(a1-2)[GalNAc(a1-3)]Gal(b1-4)GlcNAc(b1-2)Man(a1-3)[Fuc(a1-2)[GalNAc(a1-3)]Gal(b1-4)GlcNAc(b1-2)Man(a1-6)]Man(b1-4)GlcNAc(b1-4)[Fuc(a1-6)]GlcNAc
# Outline: as §1
# [5] = target: Fuc(a1-3)[Gal(b1-4)]GlcNAc(b1-6)GalNAc
# Outline: as §1
# [6] = target: Gal(a1-3)Gal(b1-3)GlcNAc(b1-3)GalNAc
# Outline: as §1
# [7] = target: Gal(a1-4)Gal(b1-3)GlcNAc(b1-2)Man(a1-3)[Gal(a1-4)Gal(b1-3)GlcNAc(b1-2)Man(a1-6)]Man(b1-4)GlcNAc(b1-4)GlcNAc
# Outline: as §1
# [8] = target: Gal(b1-3)GlcNAc(b1-2)Man(a1-3)[Gal(b1-3)GlcNAc(b1-2)Man(a1-6)]Man(b1-4)GlcNAc(b1-4)[Fuc(a1-6)]GlcNAc
# Outline: as §1
# [9] = target: Gal(b1-3)GlcNAc(b1-6)[Gal(b1-3)]GalNAc
# Outline: as §1
# [10] = target: Gal(b1-4)GalNAc(a1-3)[Fuc(a1-2)]Gal(b1-4)GlcNAc
# Outline: as §1
# Gal(b1-4)GlcNAc(b1-2)Man = target: Gal(b1-4)GlcNAc(b1-2)Man
# Outline: as §1
# [11] = target: Gal(b1-4)GlcNAc(b1-2)Man(a1-3)[Man(a1-6)]Man(b1-4)GlcNAc(b1-4)GlcNAc
# Outline: as §1
# [12] = target: Gal(b1-4)GlcNAc(b1-3)Gal(b1-3)GlcNAc
# Outline: as §1
# [13] = target: Gal(b1-4)GlcNAc(b1-3)Gal(b1-4)GlcNAc(b1-3)Gal(b1-4)GlcNAc(b1-2)[Gal(b1-4)GlcNAc(b1-3)Gal(b1-4)GlcNAc(b1-3)Gal(b1-4)GlcNAc(b1-6)]Man(a1-6)[Gal(b1-4)GlcNAc(b1-3)Gal(b1-4)GlcNAc(b1-3)Gal(b1-4)GlcNAc(b1-2)Man(a1-3)]Man(b1-4)GlcNAc(b1-4)[Fuc(a1-6)]GlcNAc
# Outline: as §1
# [14] = target: Gal(b1-4)GlcNAc(b1-3)Gal(b1-4)GlcNAc(b1-3)Gal(b1-4)GlcNAc(b1-3)Gal(b1-4)GlcNAc(b1-2)[Gal(b1-4)GlcNAc(b1-3)Gal(b1-4)GlcNAc(b1-3)Gal(b1-4)GlcNAc(b1-3)Gal(b1-4)GlcNAc(b1-6)]Man(a1-6)[Gal(b1-4)GlcNAc(b1-3)Gal(b1-4)GlcNAc(b1-3)Gal(b1-4)GlcNAc(b1-3)Gal(b1-4)GlcNAc(b1-2)Man(a1-3)]Man(b1-4)GlcNAc(b1-4)[Fuc(a1-6)]GlcNAc
# Outline: as §1
# [15] = target: Gal(b1-4)GlcNAc(b1-3)Gal(b1-4)GlcNAc(b1-3)Gal(b1-4)GlcNAc(b1-3)Gal(b1-4)GlcNAc(b1-3)Gal(b1-4)GlcNAc(b1-2)[Gal(b1-4)GlcNAc(b1-3)Gal(b1-4)GlcNAc(b1-3)Gal(b1-4)GlcNAc(b1-3)Gal(b1-4)GlcNAc(b1-3)Gal(b1-4)GlcNAc(b1-6)]Man(a1-6)[Gal(b1-4)GlcNAc(b1-3)Gal(b1-4)GlcNAc(b1-3)Gal(b1-4)GlcNAc(b1-3)Gal(b1-4)GlcNAc(b1-3)Gal(b1-4)GlcNAc(b1-2)Man(a1-3)]Man(b1-4)GlcNAc(b1-4)[Fuc(a1-6)]GlcNAc
# Outline: as §1
# [16] = target: Gal(b1-4)GlcNAc(b1-3)Gal(b1-4)[Fuc(a1-3)]GlcNAc(b1-3)Gal(b1-4)[Fuc(a1-3)]GlcNAc
# Outline: as §1
# [17] = target: Gal(b1-4)GlcNAc(b1-3)[Gal(b1-4)GlcNAc(b1-6)]Gal(b1-4)GlcNAc
# Outline: as §1
# [18] = target: Gal(b1-4)GlcNAc(b1-6)[Gal(b1-4)GlcNAc(b1-3)]GalNAc
# Outline: as §1
# [19] = target: Gal3S(b1-3)[Fuc(a1-4)]GlcNAc
# Outline: as §1
# Gal3S6S(b1-4)GlcNAc6S = target: Gal3S6S(b1-4)GlcNAc6S
# Outline: as §1
# Gal4S6S(b1-4)GlcNAc = target: Gal4S6S(b1-4)GlcNAc
# Outline: as §1
# Gal6P(b1-4)GlcNAc = target: Gal6P(b1-4)GlcNAc
# Outline: as §1
# [20] = target: GlcNAc(b1-2)Gal(b1-3)GalNAc
# Outline: as §1
# [21] = target: GlcNAc(b1-2)[GlcNAc(b1-4)]Man(a1-3)[GlcNAc(b1-2)Man(a1-6)]Man(b1-4)GlcNAc(b1-4)GlcNAc
# Outline: as §1
# [22] = target: GlcNAc(b1-3)Gal(b1-4)GlcNAc(b1-3)Gal(b1-4)GlcNAc(b1-3)Gal(b1-4)GlcNAc(b1-2)[GlcNAc(b1-3)Gal(b1-4)GlcNAc(b1-3)Gal(b1-4)GlcNAc(b1-3)Gal(b1-4)GlcNAc(b1-6)]Man(a1-6)[GlcNAc(b1-3)Gal(b1-4)GlcNAc(b1-3)Gal(b1-4)GlcNAc(b1-3)Gal(b1-4)GlcNAc(b1-2)Man(a1-3)]Man(b1-4)GlcNAc(b1-4)[Fuc(a1-6)]GlcNAc
# Outline: as §1
# GlcNAc(b1-3)Man = target: GlcNAc(b1-3)Man
# Outline: as §1
binder,measurement,setting,value
"Cp ZmpB (Clostridium perfringens), Q0TR08 (protein) MNKRKIAAIILATMITNLSATTIDVLAQELNTKNNSKVEVSHDDESHQARVSKFDLYNSDKLDAYNQEFQVSRSNIKSINNNGGKYNSSTIDKAIDGNLETHWETGKPNDANFTNEVVVTFNEITNIDRIVYSARRDSARGKGFAKEFEIYASLKDEGDDFNLVSSGEYTESTRDLVEIKFNPTDFKRLKFKFKKADQNWASAAEFMFYKEDKLNEKFNGLFTDSSMNKVSEEFNTLEKLNAFENELKDHPIYDLYKEGLNNARAILTETSENPTKATLGQITYNLNDDYNNQYRMPYKNIKAIKNNGRHYAAQNIEKAIDNDVNTYWETGTLNSSSFNNEVEVEFNDLVTLDRIVYGSRQSDLKGFAEEVYIYASRTSKGDTYKLVATGAHEATKGLVEAKFEPTEFKRVKFKFKKSKQNSATLNELMFYKPDEVYSSIPKLFTDGTMSELSEEFNSLEKINAFKEKAKNHPLYNDFNETIELAESLISNPRKEDVLELEMRGDSISEAKKRKVWNFQDWQITGLSARAGDKITVYVDVAEGDPTPTLLYKQSLTQHGGATSFQLKPGKNEITIPEINYESNGIPKDVIQGGDLFFTNYKSDSQKRAPKVRIEGASKYPVFILGKSDENEVMKELEAYVEKIKAEPKTTPNIFAVSSNKSLEFVQATYALDWYKKNNKTPKYTAEQWDQYIADAMGFWGFDNSKDVNSDFNFRIMPMVKNLSGGAFMNAGNGVIGIRPGNQDAILAANKGWGVAHELGHNFDTGGRTIVEVTNNMMPLFFESKYKTKTRITDQNIWENNTYPKVGLDDYSNNELYNKADSTHLAQLAPLWQLYLYDNTFYGKFERQFRERDFGNKNREDIYKSWVVAASDAMELDLTEFFARHGIRVDDKVKEDLAKYPKPDKKIYYLNDLAMNYKGDGFTENAKVSVSTSGSNGNIKLSFSVDDENKDNILGYEIRRDGKYVGFTSNDSFVDTKSNLDEDGVYVVTPYDRKLNTLNPIEVNALQPTLSVNPVITLALGEEFNEEEYIVAKDIKGNSLSESVKVKSSNVNTSKVGEYEVLYSLEDSKGNEYTKTSKVNVVSRKEYMSDLTPKQSSNGWGTVRKDKSISGGVIGLTRDGDFVDYNKGLGLHSNAEYVYDLEGKDYDYFESYVGVDKAMSSRPASSVIFKVLVDGEEKFNSGVMRSTTPQKYVKVDVKNAKELKLIVNDAGDGDSSDHASFGDAKLATLSSKPIIKGENLAYSMDEKVDLMKGITATDIEDGNITSKVQIKSSDFVEGKSGIFTVVYSVTDSDGLTSECSRTIAVTDKETQLSDLNWKSATIGSGSVRKDRAVSGNQIRLLNEDNSVETFAKGIGTHSYSEIVYNSEGYDIFDTWVGIDRHVADKKVSSVKFKVYVDGELKAETDVMRIDTPKKRLVVDVRNSKEIKLVVDVADNGNNWDHADWADAKFRNLAEYDASELNKAIEEAKKLDLNNYTEESSEALKNAISKGEEALLSKDKETINSALEELNKEMNSLVKVDLNAVINIPDKYLLKSIQNQLNKTGDITLGDMYSLTTLTLSGVEDLTGLENAKNLETLNMDYNEVKDLRPLSKLKKLNTLNAQEQFIAAGELKPSNGKVIGDSKVYNREGKNVAKTIRVVDKNGNTILEQDAKDEFTINTKDLSSGLYGVHVLFEDEGFSGVMFYLFNV",glycan array binding signal (z-score),Fuc(a1-2)Gal,22.4
same,glycan array binding signal (z-score),Fuc(a1-2)Gal(b1-3)GlcNAc,-0.148
same,glycan array binding signal (z-score),Fuc(a1-2)Gal(b1-4)Glc6S,-0.219
same,glycan array binding signal (z-score),[1],-0.251
same,glycan array binding signal (z-score),[2],-0.122
same,glycan array binding signal (z-score),[3],-0.068
same,glycan array binding signal (z-score),[4],-0.353
same,glycan array binding signal (z-score),[5],-0.181
same,glycan array binding signal (z-score),[6],-0.001
same,glycan array binding signal (z-score),[7],-0.252
same,glycan array binding signal (z-score),[8],-0.193
same,glycan array binding signal (z-score),[9],0.823
same,glycan array binding signal (z-score),[10],0.022
same,glycan array binding signal (z-score),Gal(b1-4)GlcNAc(b1-2)Man,0.161
same,glycan array binding signal (z-score),[11],-0.033
same,glycan array binding signal (z-score),[12],1.39
same,glycan array binding signal (z-score),[13],-0.102
same,glycan array binding signal (z-score),[14],-0.093
same,glycan array binding signal (z-score),[15],3.56
same,glycan array binding signal (z-score),[16],-0.332
same,glycan array binding signal (z-score),[17],-0.301
same,glycan array binding signal (z-score),[18],0.086
same,glycan array binding signal (z-score),[19],-0.055
same,glycan array binding signal (z-score),Gal3S6S(b1-4)GlcNAc6S,1.17
same,glycan array binding signal (z-score),Gal4S6S(b1-4)GlcNAc,0.461
same,glycan array binding signal (z-score),Gal6P(b1-4)GlcNAc,-0.373
same,glycan array binding signal (z-score),[20],2.81
same,glycan array binding signal (z-score),[21],1.11
same,glycan array binding signal (z-score),[22],-0.173
same,glycan array binding signal (z-score),GlcNAc(b1-3)Man,0.057
